ABHD5 PLIN5 PPI – inhibitors of human ABHD5-perilipin-5 interaction; inhibition, % at 4 µM; 360,000 compounds, 0.78% hits; Q00G26+Q8WTS1; Split G. princeps luciferase complementation, luminescence, 4 h; AID 602281;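 active = inhibition above the mean inhibition across every tested compound plus 3 SD, cut at about 22% in these data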
Target sequence (Q00G26 whole entry, looked up): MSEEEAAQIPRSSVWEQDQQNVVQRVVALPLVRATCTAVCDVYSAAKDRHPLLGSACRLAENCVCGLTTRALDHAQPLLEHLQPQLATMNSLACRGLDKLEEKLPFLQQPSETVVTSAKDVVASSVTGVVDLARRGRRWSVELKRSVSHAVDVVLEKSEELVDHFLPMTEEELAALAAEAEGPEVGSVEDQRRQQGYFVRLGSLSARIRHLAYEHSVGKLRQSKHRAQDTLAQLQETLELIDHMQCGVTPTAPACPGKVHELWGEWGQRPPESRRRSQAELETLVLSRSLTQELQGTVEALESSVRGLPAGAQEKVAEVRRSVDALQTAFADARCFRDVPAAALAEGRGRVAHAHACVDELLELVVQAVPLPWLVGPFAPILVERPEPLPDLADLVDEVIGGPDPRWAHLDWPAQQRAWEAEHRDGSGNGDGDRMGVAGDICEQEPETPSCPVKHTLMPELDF
Target sequence (Q8WTS1 whole entry, looked up): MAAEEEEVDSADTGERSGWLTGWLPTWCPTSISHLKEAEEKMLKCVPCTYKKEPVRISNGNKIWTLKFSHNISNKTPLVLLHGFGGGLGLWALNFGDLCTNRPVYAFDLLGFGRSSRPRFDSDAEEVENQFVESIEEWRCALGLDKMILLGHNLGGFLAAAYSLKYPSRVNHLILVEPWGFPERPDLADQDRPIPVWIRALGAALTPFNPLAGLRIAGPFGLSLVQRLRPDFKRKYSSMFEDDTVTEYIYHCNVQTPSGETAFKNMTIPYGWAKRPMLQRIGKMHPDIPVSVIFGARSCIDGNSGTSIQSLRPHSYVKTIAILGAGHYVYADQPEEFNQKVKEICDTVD
Rtt109 Vps75 – inhibitors of Candida albicans Rtt109/Vps75 histone acetyltransferase; Q5AAJ8; purified Rtt109/Vps75, ThioGlo CoA-SH fluorescence, 4 h; inhibition, % at 34.9 µM; 330,000 compounds, 0.16% hits; AID 540336;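 active = inhibition of at least 50% in every replicate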
PRMT1 inh – inhibitors of human PRMT1. recombinant PRMT1, activity-based probe fluorescence polarization. inhibition, % at 2.79 µM. 370,000 compounds, 1.3% hits;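 active = inhibition above about 21% made by adding two undisclosed values, limit read from the data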
LANA-H2B inh – blocks KSHV LANA binding to histone H2A/H2B; cell-free LANA-H2A/H2B peptide, fluorescence polarization; Q9QR71; 320,000 compounds, 0.6% hits; inhibition, % (test concentration not listed); AID 2629; in the data active = inhibition mostly above about 10%, no sharp cut-off; inactive = mostly below about 6.7%
rCAG RNA binder – r(CAG) repeat RNA binding. TO-PRO-1 dye displacement fluorescence. 370,000 compounds, 1.3% hits. inhibition, % at 3 µM;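 active = inhibition above the plate cutoff, the mean of all test compounds on that plate plus 3 SD, cut at about 35% in these data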;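 also: higher means more dye released from RNA so lower well fluorescence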
ALR inh – blocks human ALR sulfhydryl oxidase activity; P55789; 290,000 compounds, 3.8% hits; purified ALR, DTT oxidation, H2O2 HRP-luminol luminescence; inhibition, % (concentration not given with the values);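 active = mean replicate inhibition above about 79%, with every replicate also reaching it, limit read from the data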
Hits are given with their value; n = inactive; x = no result shown. Most compounds without a hit are left out; they make up all but 5.9% or so of the library.

SMILES	ABHD5 PLIN5 PPI	Rtt109 Vps75	PRMT1 inh	LANA-H2B inh	rCAG RNA binder	ALR inh
Nc1ccccc1Nc1c(F)c(F)nc(F)c1Cl	n	n	n	n	n	98
CC(C)NC(=O)Cn1c(-c2cncs2)nc2ccccc21	x	x	n	x	n	x
COc1ccc(OC)c(S(=O)(=O)NNC(=S)Nc2ccc3c(c2)OCO3)c1	n	n	n	n	n	94.0
CC(=O)Nc1ccc(C(=O)n2cnc3cc(C)c(C)cc32)cc1	n	n	n	n	n	98.7
O=C(CC(Nc1ccccc1)c1ccc(F)cc1)c1ccccc1 (stereo not given)	n	n	n	n	n	n
O=C(Nc1ccc2c(c1)OCO2)NC1(C(F)(F)F)Oc2ccccc2O1	n	x	22	n	n	n
NC(=O)c1oc2ccccc2c1NC(=O)C1CCCCC1	n	n	n	n	n	96
O=C(CSc1n[nH]c(Cc2ccccc2)n1)Nc1ccccc1Br	n	n	24.3	n	n	x
CCOC(=O)C(=O)NNc1ccc(C)cc1	n	n	n	n	n	99.9
COc1ccc2c(CC(=O)O)cc(=O)oc2c1	n	n	n	n	n	n
c1ccc(N2CCN(c3ccccc3)C2c2ccncc2)cc1	n	n	n	n	n	86.2
O=C(Nc1c(-c2ccc(C(F)(F)F)cc2)nc2ncccn12)c1ccc(F)cc1	x	x	n	x	n	x
Cc1ccccc1N1CCN(C2CCCN(C(=O)c3cnsn3)C2)CC1 (stereo not given)	n	n	n	n	n	86
O=C(Nc1cccc2[nH]ncc12)NS(=O)(=O)c1ccccc1	n	n	n	n	n	97
CCN(CC)CCn1c2c(c(SCC(=O)Nc3ccccc3Cl)nc1=O)CCC2	n	n	n	n	n	n
O=C(CSC1=NCCS1)NCc1ccco1	n	n	n	n	n	n
COc1cccc(/C=N/n2c(-c3cc(C)[nH]n3)n[nH]c2=S)c1OC	n	n	n	n	n	96
COC(CNC(=O)C(=O)NCC1OCCN1C(=O)c1ccc(Cl)cc1)OC (stereo not given)	n	n	n	11	n	n
Cc1cc(NCCCn2ccnc2)n2nc(-c3ccc(Cl)cc3)cc2n1	n	n	n	n	n	97.2
COC(=O)[C@]12C[C@H](CC(=O)NCCCN3CCCC3=O)C(=O)N(CCc3ccc(OC)c(OC)c3)C1=C[C@H](C(C)C)O[C@@H]2C1CC1	x	x	n	x	n	x
CCOc1cc(/C=N/NC(=O)c2cccc(S(=O)(=O)N3CCCC3)c2)ccc1OCC(=O)N(C)C	n	n	n	n	n	n
CCc1nc2c(OCC(=O)c3ccc(Cl)cc3Cl)cccn2c1N(C=O)Cc1ccccc1	n	x	n	x	n	x
CC(NCc1ccco1)C(=O)N1CCN(Cc2ccccc2F)CC1 (stereo not given)	x	x	n	x	n	x
CCOc1ccccc1NC(=O)Cn1nc(-c2ccco2)ccc1=O	n	n	n	n	n	n
Cc1cccc(NC(=O)CSCC(=O)Nc2cccc3ncccc23)c1	n	n	n	n	n	99
SMILES	ABHD5 PLIN5 PPI	Rtt109 Vps75	PRMT1 inh	LANA-H2B inh	rCAG RNA binder	ALR inh
O=C(Nc1ccc2c(c1)OCO2)c1cc(C2CCCCN2S(=O)(=O)c2cccs2)on1 (stereo not given)	n	x	n	x	n	x
CCC(=O)Nc1ccc(NCc2cccs2)cc1	n	n	n	n	n	98
CCN(CCCNC(=O)C1CCCN(S(=O)(=O)c2cnc[nH]2)C1)c1ccccc1 (stereo not given)	n	n	n	n	n	97.5
COc1ccc(C(O)c2nc(-c3cccc(F)c3)cs2)cc1 (stereo not given)	n	x	n	x	n	x
CC(C)(C)c1cc(CCC(=O)NCC2CCCO2)cc(C(C)(C)C)c1O (stereo not given)	n	n	n	n	n	n
Cc1cc(NC(=O)CSc2c(C)[nH]c3ccccc23)no1	n	n	n	n	n	95
CCOC(=O)N1CCC(NC(=O)CS(=O)(=O)Cc2nc(-c3ccc(OC)cc3)oc2C)CC1	n	n	n	n	n	n
O=C(CSc1ccc2nnc(CCNC(=O)c3ccccc3)n2n1)Nc1ccccc1F	n	n	n	n	n	n
C[C@@H](N)C(=O)Nc1ccc(Cl)cc1C(=O)c1ccc[nH]1	x	x	n	x	x	x
CCN(C(=O)C1CCCN1S(=O)(=O)c1cccnc1)c1ccccc1 (stereo not given)	x	x	n	x	n	x
CCn1c(SCC(=O)c2ccc(O)c(O)c2)nnc1-c1ccccc1OC	n	n	n	n	n	99
CC(=O)NC1C(=O)N(CCN2CCOCC2)c2ccc(Cl)cc21 (stereo not given)	n	n	21.9	n	n	n
COc1cccc(C(C)(O)c2nc(-c3cccc(C(C)C)c3)cs2)c1 (stereo not given)	n	x	n	x	n	x
CCCS(=O)(=O)NC(=O)C1(C)CCN(C(=O)c2ccco2)C1 (stereo not given)	n	x	n	x	n	x
Cc1n[nH]c(=S)n1/N=C/c1ccccc1	n	n	n	n	n	96.8
COc1ccc(CCNC(=O)CN(c2cc([N+](=O)[O-])ccc2OC)S(C)(=O)=O)cc1OC	n	n	n	n	n	n
Cc1oc(-c2ccc(Cl)cc2)nc1CS(=O)CC(=O)NCc1cccs1 (stereo not given)	n	n	n	n	n	99
CCN(CCNC(=O)CCCn1nc(C)n2c(cc3sccc32)c1=O)c1ccccc1	n	n	n	n	n	98.4
COc1cc(-c2cc(C(=O)O)c3cc4ccccc4cc3n2)cc(OC)c1OC	n	x	n	x	n	x
COC(=O)[C@H](C(C)C)N(CCCc1cn(Cc2ccc(C)cc2)nn1)S(=O)(=O)c1ccccc1Br	x	x	n	x	n	x
NC(=O)c1ccsc1NC(=O)c1nc(-c2ccccc2)n(-c2ccccc2)n1	n	n	n	n	n	86
C=CC[C@H](CC(=O)NCCO)C(=O)N[C@H](C)COC(=O)[C@@H](CC=C)Cc1ccc(F)cc1	n	n	n	13.7	n	n
O=C(NN1CCOCC1)c1cccc(Cl)c1	n	n	n	n	n	n
Cc1ccc(C(=O)NCCc2nnc3ccc(SCC(=O)Nc4ccccc4F)nn23)cc1	n	n	n	n	n	97
O=C(CC1CCCCC1)OCn1nnc2ccccc2c1=O	n	n	n	n	n	n
SMILES	ABHD5 PLIN5 PPI	Rtt109 Vps75	PRMT1 inh	LANA-H2B inh	rCAG RNA binder	ALR inh
Nc1ncnc2c1ccn2[C@H]1CN(Cc2ccc(Cl)cc2)C[C@@H](CO)O1	n	x	n	x	n	x
O=C(CSc1c2c(nc3ccccc13)CCCC2)NCc1ccco1	n	n	n	n	n	98
COc1ccc(OC)c(C2C3CN(C(C)C)CC=C3C(C#N)=C(N)C2(C#N)C#N)c1 (stereo not given)	n	n	n	n	n	n
Cc1cccc(NCc2ccccc2O)c1C	n	n	n	n	n	99.5
COC(=O)CSc1ccc(C#N)c(SCC(=O)OC)c1	n	n	n	n	n	99
COc1cccc(CNC(=O)C2=Cc3cccc(OC)c3OC2)c1	n	n	n	n	n	95.8

Assay outcomes deposited in PubChem BioAssay by several laboratories.
